Drawing on PubChem BioAssay, this text covers composite z-score and z-score for 16 compounds.

SMILES strings stand for the structures. Calls of active or inactive are those of the source.

Assay [1] in a line: anti-His antibody binders, primary screen, artefact control for SMM control protein annotation, biochemical, small-molecule microarray, 635 nm fluorescence (AID 1128).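 Further: score merges feature fluorescence with signal-to-noise for each printed compound spot.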 Conditions: anti-His Alexa647 antibody binding, higher = more signal.
For assay [2], the system named is Human papillomavirus type 1a E7 protein (residues 1-88). The assay can be described thus: HPV1a E7 small-molecule binders, primary screen, biochemical, small-molecule microarray, residues 1-88, 635 nm (AID 1129). The conditions noted are these: small-molecule microarray binding, fluorescence 635 nm; higher = more signal.
In assay [3] the target is Focal adhesion kinase 1 (Homo sapiens) (UniProt Q05397). The assay can be described thus: small-molecule microarray binders of FAK, primary screen, biochemical, 635/667 nm fluorescence, BSA, DTT (AID 1130).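 Further: composite of spot emission at 667 nm and signal to noise over triplicate slides.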 Conditions: PTK2 binding, 635 nm fluorescence, higher = more signal.
The test system of assay [4] is Fibrinogen (Alexa647-labelled). Kind of assay: fibrinogen binders on compound microarrays, profiling panel, artefact control for SMM control-protein annotation, biochemical, small-molecule microarray, 635/667 nm fluorescence (AID 1131).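 Further: z-score merges 667 nm fluorescence with per-spot signal-to-noise over triplicate slides.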 The conditions noted are these: fibrinogen-A647 binding fluorescence, higher = more signal.
Assay [5] concerns the target Follistatin (Homo sapiens) (UniProt P19883). Kind of assay: follistatin binders on small-molecule microarrays, primary screen, biochemical, small-molecule microarray, 635/667 nm fluorescence (AID 1132). The conditions noted are these: FST binding, 635 nm fluorescence, higher = more signal.
Assay [6] concerns the target Fibroblast growth factor 2 (Homo sapiens) (UniProt P09038). The assay can be described thus: FGF2 binders on small-molecule microarrays, primary screen, biochemical, small-molecule microarray, 635/667 nm fluorescence (AID 1133). Conditions: small-molecule microarray binding, FGF2, fluorescence 635/667; higher = more signal.
The nature of assay [7]: mitochondrial membrane potential change in A549 cells, profiling panel, cell-based, JC-1 fluorescence, basal, 24 h, 100 nL (AID 1138).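 Further: A549 lung adenocarcinoma cells under basal conditions with no added stimulus; test concentration not given here.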 Conditions: higher = more signal.
A further assay concerns Lefty1. The assay can be described thus: Lefty1 binders on small-molecule microarrays, primary screen, biochemical, small-molecule microarray, 635/667 nm fluorescence (AID 1139). Conditions: small-molecule microarray binding, fluorescence 635/667; higher = more signal.
In assay [8] the test system is wheat germ agglutinin (Triticum aestivum), Alexa647-labelled. The assay can be described thus: wheat germ agglutinin binders on compound microarrays, profiling panel, artefact control for SMM control-protein annotation, biochemical, small-molecule microarray, 635/667 nm fluorescence (AID 1140).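 Further: score merges 667 nm feature emission with signal to noise over triplicate slides.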 Conditions: WGA-A647 binding, 635 nm fluorescence, higher = more signal.
In assay [9] the target is Luciferin 4-monooxygenase (Photinus pyralis) (UniProt P08659). Kind of assay: firefly luciferase enzyme inhibitors, primary screen, biochemical, luminescence, purified enzyme, 2006 set (AID 1141).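 Further: cell-free assay with purified firefly luciferase at 100 ng per well in PBS; test concentration not given here.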 The conditions noted are these: SteadyGlo luminescence, 30 min, higher = more signal, called active from +8 up or from −8 down.
Chain of Luciferin 4-monooxygenase (Photinus pyralis) (P08659 whole entry, looked up): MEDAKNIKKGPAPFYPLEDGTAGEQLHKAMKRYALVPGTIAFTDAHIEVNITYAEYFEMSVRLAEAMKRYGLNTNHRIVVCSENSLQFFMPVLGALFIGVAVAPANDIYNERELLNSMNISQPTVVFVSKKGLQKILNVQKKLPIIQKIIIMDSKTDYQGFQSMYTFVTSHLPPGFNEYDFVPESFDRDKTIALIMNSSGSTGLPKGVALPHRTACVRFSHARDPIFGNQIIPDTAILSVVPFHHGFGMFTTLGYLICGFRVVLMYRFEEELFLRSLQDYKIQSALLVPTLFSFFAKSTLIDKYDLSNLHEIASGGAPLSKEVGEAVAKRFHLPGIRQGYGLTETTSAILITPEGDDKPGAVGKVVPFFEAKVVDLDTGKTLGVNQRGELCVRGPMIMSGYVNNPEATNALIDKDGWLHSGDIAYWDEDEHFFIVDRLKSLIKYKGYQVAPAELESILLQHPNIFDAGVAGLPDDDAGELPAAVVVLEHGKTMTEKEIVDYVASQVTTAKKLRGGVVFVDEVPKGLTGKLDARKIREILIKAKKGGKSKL

Chain of Fibroblast growth factor 2 (Homo sapiens) (P09038 whole entry, looked up): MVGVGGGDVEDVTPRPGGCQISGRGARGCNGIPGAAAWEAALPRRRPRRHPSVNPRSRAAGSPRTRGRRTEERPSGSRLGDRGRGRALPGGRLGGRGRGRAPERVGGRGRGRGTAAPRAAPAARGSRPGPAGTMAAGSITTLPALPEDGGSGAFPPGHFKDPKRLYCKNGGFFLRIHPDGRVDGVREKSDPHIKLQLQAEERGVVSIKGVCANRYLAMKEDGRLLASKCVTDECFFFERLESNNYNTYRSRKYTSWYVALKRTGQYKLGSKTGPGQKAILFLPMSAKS
Chain of Follistatin (Homo sapiens) (P19883 whole entry, looked up): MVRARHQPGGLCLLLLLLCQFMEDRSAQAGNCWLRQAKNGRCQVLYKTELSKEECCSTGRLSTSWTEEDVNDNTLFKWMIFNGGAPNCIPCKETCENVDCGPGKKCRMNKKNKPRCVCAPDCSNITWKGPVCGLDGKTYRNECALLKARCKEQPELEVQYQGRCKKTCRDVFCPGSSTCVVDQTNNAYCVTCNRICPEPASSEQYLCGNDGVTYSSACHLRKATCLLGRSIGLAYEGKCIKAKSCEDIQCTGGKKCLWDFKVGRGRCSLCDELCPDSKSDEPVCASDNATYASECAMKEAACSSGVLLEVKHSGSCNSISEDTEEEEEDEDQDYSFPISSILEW
Chain of Focal adhesion kinase 1 (Homo sapiens) (Q05397 whole entry, looked up): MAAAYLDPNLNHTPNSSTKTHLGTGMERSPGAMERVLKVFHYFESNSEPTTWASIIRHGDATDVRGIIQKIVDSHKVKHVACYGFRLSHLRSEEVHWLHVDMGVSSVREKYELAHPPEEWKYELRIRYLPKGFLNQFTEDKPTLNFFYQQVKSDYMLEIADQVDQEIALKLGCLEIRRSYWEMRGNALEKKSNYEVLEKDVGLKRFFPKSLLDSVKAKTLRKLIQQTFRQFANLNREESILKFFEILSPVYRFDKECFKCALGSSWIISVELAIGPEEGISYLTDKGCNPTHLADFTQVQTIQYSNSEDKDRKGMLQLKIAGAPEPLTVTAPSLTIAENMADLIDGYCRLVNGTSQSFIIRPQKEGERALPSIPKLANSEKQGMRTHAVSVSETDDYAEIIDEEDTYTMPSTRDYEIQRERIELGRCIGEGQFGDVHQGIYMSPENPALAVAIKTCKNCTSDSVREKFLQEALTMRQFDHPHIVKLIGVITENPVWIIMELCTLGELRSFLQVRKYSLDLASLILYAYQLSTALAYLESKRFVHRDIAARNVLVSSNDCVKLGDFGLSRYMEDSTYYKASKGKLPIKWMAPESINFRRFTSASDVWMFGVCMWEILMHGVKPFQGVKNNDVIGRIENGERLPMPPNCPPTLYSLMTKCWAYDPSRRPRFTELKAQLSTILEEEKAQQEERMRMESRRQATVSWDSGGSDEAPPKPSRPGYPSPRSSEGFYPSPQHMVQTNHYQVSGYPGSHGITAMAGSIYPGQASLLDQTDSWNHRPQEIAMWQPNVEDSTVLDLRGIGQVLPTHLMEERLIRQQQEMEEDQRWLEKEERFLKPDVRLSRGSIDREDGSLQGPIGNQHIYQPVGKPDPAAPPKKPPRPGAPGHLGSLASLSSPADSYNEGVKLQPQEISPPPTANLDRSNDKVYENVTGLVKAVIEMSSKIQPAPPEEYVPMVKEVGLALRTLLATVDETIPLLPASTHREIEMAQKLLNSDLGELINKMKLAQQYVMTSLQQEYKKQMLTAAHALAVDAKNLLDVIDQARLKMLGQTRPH

Turning to `COC(=O)[C@@]1(Cc2ccc(F)cc2)[C@H]2c3cc(C(=O)N4CCCC4)n(Cc4cc(F)cc5c4OCOC5)c3C[C@H]2CN1C(=O)c1ccccc1`, the composite z-score in [1] was 1.93; in assay [2], -0.0867; in [3], -0.225; in [4], 0.947; in assay [5], 0.906; in assay [6] it was -0.796. Also, the figures for the composite z-score (in the assay with Lefty1; in assay [8]) were 0.348 and 0.755, respectively. The results for the z-score in assay [7] and in assay [9] were 1.8 and 2.74 (inactive), respectively.

As to `N#Cc1ccc(-c2cccc(=O)o2)cc1`, the composite z-score in assay [1] turned out to be 0.212; in assay [2], 0.651; in [3], 0.111; in [4], 0.474; in assay [5], 0.268; in assay [6] it was 0.185. Also, the composite z-score in the assay on Lefty1 came to 0.249; in assay [8] it was 0.48. Besides, the values for the z-score in assay [7] and in assay [9] were -0.119 and 1.68 (inactive), respectively.

`C=CCC(OC(C)=O)[C@@H]1[C@@H](N(Cc2ccc(-c3cccc(C(F)(F)F)c3)o2)C(=O)Cc2ccc(F)cc2)c2cc(OCCCO)ccc2N1C(=O)Cc1ccc2ccccc2c1` (stereo not given in full): the composite z-score in [1] was 0.114; in assay [2], -1.33; in assay [3], -0.216; in [4], -0.193; in assay [5], 0.112; in [6] it was -0.599. For the same compound, the composite z-score with Lefty1 was -0.482; in assay [8] it was 0.0382. Further, the z-score in assay [7] is 0.696; in assay [9] it was -0.442 (inactive).

As to `COCCOC(=O)N1C(=O)[C@@]2(c3cc(C#CCC(C(=O)OC)C(=O)OC)ccc31)[C@H](c1ccc(O)cc1)N1[C@H](c3ccccc3)[C@H](c3ccccc3)OC(=O)[C@H]1[C@@H]2C(=O)Nc1nc2ccccc2s1`, the composite z-score turned out to be 1.15 in [1]; 1.21 in assay [2]; 2.02 in assay [3]; 0.954 in assay [4]; 1.42 in [5]; 1.54 in [6]. Further, the composite z-score in the assay on Lefty1 was determined as 1.44; in assay [8] it was 0.968. Moreover, the z-score in assay [7] was -2.1; in assay [9], -0.344 (inactive).

With `O=C1NC(=O)C2C1C=CC(C(O)c1ccc(B(O)O)cc1)N2Nc1ccc(Cl)cc1Cl` (stereo not given), the composite z-score in assay [1] was 0.207; in assay [2], -0.213; in assay [3], 0.265; in assay [4] it was 0.824; in [5] it was 0.529; in assay [6], -0.514. For the same compound, the composite z-score with Lefty1 is -0.382; in assay [8] it was 0.641. Further, the z-score was -0.711 in [7] and -0.63 (inactive) in assay [9].

As for `CC(C)=CCCC=C(C)C(O)C1C=CC2C(=O)N(c3ccccc3)C(=O)C2N1Nc1ccc(C#N)cc1` (stereo not given), the composite z-score in assay [1] was 1; in [2], 1.21; in assay [3], 0.901; in assay [4] it was 0.972; in assay [5] it was 1.31; in assay [6], 0.333. Further, the composite z-score with Lefty1 worked out at 0.507; in assay [8], 1.06. The figures for the z-score in [7] and in [9] were -0.902 and -1.32 (inactive), respectively.

In the case of `COC(=O)C1(Cc2ccccc2)C=C2C(=C(C)C(=O)C2C)CN1` (stereo not given), the composite z-score in [1] was 1.21; in assay [2] it was 0.732; in assay [3] it was 0.296; in [4], 0.775; in [5], 0.714; in assay [6], -0.298. The composite z-score with Lefty1 was -0.104; in [8], 0.622. Besides, the z-score in [7] was 1.47; in assay [9], -0.112 (inactive).

Turning to `COCCOC(=O)N1C(=O)[C@@]2(c3cc(C#CC4(O)CCCCCC4)ccc31)[C@H](c1ccc(O)cc1)N1[C@H](c3ccccc3)[C@H](c3ccccc3)OC(=O)[C@H]1[C@@H]2C(=O)N1CCCCCCC1`, the composite z-score worked out at 1.01 in assay [1]; 1.19 in [2]; 0.817 in assay [3]; 0.605 in [4]; 1.39 in assay [5]; 0.608 in assay [6]. For the same compound, the composite z-score in the assay on Lefty1 amounted to 0.851; in [8], 0.907. In addition, the z-score in assay [7] is 0.7; in [9], -0.552 (inactive).

Take `O=C(NCCN1CCOCC1)[C@@H]1c2ccccc2C(=O)N(Cc2ccc(OC(F)(F)F)cc2)[C@H]1c1ccc(CO)cc1`: the composite z-score in assay [1] is 1.97; in assay [2] it was 0.292; in [3] it was 0.022; in assay [4], -0.419; in assay [5], 0.0596; in [6], -1.23. Besides, the composite z-score with Lefty1 is -0.332; in assay [8], -0.109. For the same compound, the z-score is 2.22 in assay [7] and -0.408 (inactive) in assay [9].

`COCCCNC(=O)[C@@H]1c2ccccc2C(=O)N(Cc2ccc(OC(F)(F)F)cc2)[C@H]1c1ccc(CO)cc1`: the composite z-score is 1.54 in assay [1]; 1.11 in assay [2]; 1.79 in assay [3]; 0.654 in assay [4]; 1.14 in assay [5]; 0.722 in assay [6]. Moreover, the figures for the composite z-score (in the assay with Lefty1; in assay [8]) were 0.541 and 0.316, respectively. Besides, the z-score in assay [7] is 2.03; in assay [9], -0.0459 (inactive).

For the compound `O=C(NC1CC1)[C@@H]1c2ccccc2C(=O)N(Cc2cc(C(F)(F)F)cc(C(F)(F)F)c2)[C@H]1c1ccc(CO)cc1`, the composite z-score in assay [1] is 0.399; in assay [2], 0.228; in assay [3], 0.052; in assay [4] it was 0.427; in [5] it was 0.755; in assay [6], 0.0292. Also, the composite z-score in the assay on Lefty1 is -0.291; in assay [8], 0.416. In addition, the z-score in [7] was -0.197; in assay [9], -0.423 (inactive).

As for `COC(=O)[C@@]1(Cc2ccc(F)cc2)[C@H]2c3cc(C(=O)N(C)C)n(CCc4ccc(O)c(O)c4)c3C[C@H]2CN1C(=O)c1ccccc1`, the composite z-score was -0.0012 in [1]; 1.18 in assay [2]; 0.512 in assay [3]; 0.823 in [4]; -0.123 in [5]; -0.72 in [6]. Also, the composite z-score was -0.08 in the assay with Lefty1 and 0.528 in [8]. In addition, the values for the z-score in assay [7] and in [9] were 0.987 and 0.569 (inactive), respectively.

On to `COC(=O)[C@@]1(Cc2ccc(F)cc2)[C@H]2c3cc(C(=O)N4CCCC4)n(Cc4ccccn4)c3C[C@H]2CN1C(=O)c1ccccc1`, for which the composite z-score in assay [1] is 1.58; in [2], 1.25; in [3], 1.01; in assay [4], 0.903; in [5], 0.37; in [6] it was -0.453. Also, the figures for the composite z-score (with Lefty1; in [8]) were -0.2 and -0.128, respectively. The z-score was -0.0238 in [7] and 1.1 (inactive) in [9].

Regarding `C=CC1c2cc(O)c(OC)cc2CCN1C` (stereo not given), the composite z-score was 0.586 in assay [1]; -1.39 in assay [2]; -0.636 in assay [3]; -0.934 in assay [4]; -0.424 in [5]; -0.475 in assay [6]. For the same compound, the composite z-score was -1.23 in the assay with Lefty1 and 0.356 in [8]. The z-score is -0.0592 in [7] and -0.0535 (inactive) in assay [9].

Consider `O=C1C[C@]2(c3ccc([N+](=O)[O-])cc3)C(=O)N(C3CC3)c3cc(CO)ccc3[C@H]2N1C1CCCCC1`, for which the composite z-score is -0.268 in assay [1]; -0.115 in [2]; 0.0202 in [3]; -0.408 in [4]; -0.0193 in assay [5]; 0.173 in assay [6]. In addition, the composite z-score with Lefty1 was -0.0446; in [8], 0.0523. In addition, the z-score in assay [7] is -0.22; in assay [9] it was 0.277 (inactive).

In the case of `CC(C)N1C(=O)c2ccccc2[C@@H](C(=O)NCC(F)(F)F)[C@@H]1c1ccc(CO)cc1`, the composite z-score in assay [1] was -0.0668; in assay [2], 0.0715; in assay [3], 0.284; in [4] it was -0.537; in assay [5], 0.527; in assay [6] it was 0.0683. The composite z-score in the assay with Lefty1 is -0.232; in [8], -0.348. Moreover, the z-score in assay [7] was 1.41; in assay [9] it was -0.189 (inactive).
